From the supplement of paper PMC13380429
A number with no mark means an inactive call.

Tested on: Vero E6 infected with SARS-CoV-2
Assay: inhibition of SARS-CoV-2 cytopathic effect; higher = more antiviral protection, active = above 15
Settings: 48 h

SMILES | inhibition of SARS-CoV-2 cytopathic effect (1 nM) [%] | inhibition of SARS-CoV-2 cytopathic effect (8.33 nM) [%] | inhibition of SARS-CoV-2 cytopathic effect (100 nM) [%] | inhibition of SARS-CoV-2 cytopathic effect (833.33 nM) [%] | inhibition of SARS-CoV-2 cytopathic effect (10000 nM)
O=S(=O)(O)c1ccc(-c2c3nc(c(-c4ccc(S(=O)(=O)O)cc4)c4ccc([nH]4)c(-c4ccc(S(=O)(=O)O)cc4)c4nc(c(-c5ccc(S(=O)(=O)O)cc5)c5ccc2[nH]5)C=C4)C=C3)cc1 | -2.9 | -2.68 | -5.47 | -6.51 | -7.03%
Nc1ccc(-c2nc3ccc(-c4nc5ccc(N)cc5[nH]4)cc3[nH]2)cc1 | -0.32 | 0.21 | -0.94 | 2.79 | 6.35%
c1ccc(C[C@H](c2ccccc2)N2CCCCC2)cc1 (racemic) [1-(1,2-diphenylethyl)piperidine-(+/-)] | 0.78 | 0.67 | 0.96 | 0.92 | 2.17%
C[n+]1c2cc(N)ccc2cc2ccc(N)cc21 [acriflavinium] | -3.77 | -2.4 | -2.84 | -0.42 | -5.69%
Nc1ccc(C(=O)Nc2cccc(-c3nc(N4CCOCC4)c4oc5ncccc5c4n3)c2)cn1 | -0.93 | -2.3 | -2.43 | 0 | 20.4% (active)
O=C1CC2(CCCC2)CC(=O)N1CCCCNC[C@H]1COc2ccccc2O1 (racemic) | 2.83 | -1.41 | -1.75 | -0.98 | -5.48%
OCc1cccnc1 [nicotinyl-alcohol-tartrate] | -0.34 | -0.51 | -0.17 | 0.73 | -0.73%
CCCCCCCCCCCCCCCCCC(=O)OCC(O)CO (stereo not given) [monostearin] | 3.45 | 0.27 | 0.45 | 0.48 | -0.08%
OC(CCCN1CCN(c2ncc(F)cn2)CC1)c1ccc(F)cc1 (stereo not given) | -3.3 | -0.94 | 3.34 | 4.34 | 0.33%
Cc1cccc(/C=C/c2ccccc2)n1 | 3.85 | -0.34 | -0.78 | -1.72 | -2.74%
O=C(O)[C@H]1CC[C@H](c2cc3cccnc3c(-c3cccc(F)c3)n2)CC1 | -3.3 | -2.36 | -0.1 | 0.23 | 1.21%
CN1CCC(=C2c3ccccc3Sc3ccccc32)CC1 [pimethixene] | 1.38 | 0.84 | -0.63 | -0.47 | -3.2%
CNC(=O)c1ccc(N2C(=S)N(c3cnc(C#N)c(C(F)(F)F)c3)C(=O)C23CCC3)cc1F [apalutamide] | 0.94 | 1.02 | 1.33 | 0.68 | 1.02%
CCC(=O)OCC(=O)[C@@]1(OC(=O)CC)[C@@H](C)C[C@H]2[C@@H]3CCC4=CC(=O)C=C[C@]4(C)[C@@]3(Cl)[C@@H](O)C[C@@]21C [beclomethasone-dipropionate] | -9.44 | -9.23 | -11.4 | -9.54 | -6.97%
CN1C[C@H](CNC(=O)OCc2ccccc2)C[C@@H]2c3cccc4c3c(cn4C)C[C@H]21 [metergoline] | -10.3 | -6.82 | -4.21 | -6.12 | -2.89%
C[C@H](CCC(=O)NCCS(=O)(=O)O)[C@H]1CC[C@H]2[C@@H]3[C@H](O)C[C@@H]4C[C@H](O)CC[C@]4(C)[C@H]3C[C@H](O)[C@]12C [taurocholate] | -8.93 | -4.1 | -6.72 | -7.82 | -8.38%
CC1(C)[C@@H](O)CC[C@]2(C)[C@H]3C(=O)C=C4[C@@H]5C[C@@](C)(C(=O)O)CC[C@]5(C)CC[C@@]4(C)[C@]3(C)CC[C@@H]12 [enoxolone] | -3.08 | -3.58 | -1.05 | 2.65 | -0.55%
O=C(c1ccc(F)cc1)C1CCN(CCCCc2ccccc2)CC1 [4-(4-fluorobenzoyl)-1-(4-phenylbutyl)-piperidine] | -4.06 | -1.58 | -0.19 | 1.25 | -4.47%
Cc1cc(NCCO)nc(-c2ccc(Br)cc2)n1 | 1.81 | -1.79 | -0.15 | 0.73 | -2.57%

SMILES | inhibition of SARS-CoV-2 cytopathic effect (1 nM) [%] | inhibition of SARS-CoV-2 cytopathic effect (8.33 nM) [%] | inhibition of SARS-CoV-2 cytopathic effect (100 nM) [%] | inhibition of SARS-CoV-2 cytopathic effect (833.33 nM) [%] | inhibition of SARS-CoV-2 cytopathic effect (10000 nM)
Cc1nc(N)sc1-c1ccnc(Nc2ccc(N3CCOCC3)cc2)n1 | 0.34 | 0.72 | 0.35 | 2.13 | 2.1%
CCOC(=O)C1=C(N)Oc2ccc(Br)cc2C1C(C#N)C(=O)OCC (stereo not given) | -0.86 | 0.28 | 0.47 | 0.895 | 2.46%
NC(=O)c1ccc(-c2nc(-c3ccccn3)c(-c3ccc4c(c3)OCO4)[nH]2)cc1 | -0.24 | 0.7 | 0.26 | -3.74 | -3.14%
C/C(=C\C(=O)OCCCCCCCCC(=O)O)C[C@@H]1OC[C@H](C[C@@H]2O[C@H]2[C@@H](C)[C@H](C)O)[C@@H](O)[C@H]1O [mupirocin] | -1.43 | -0.61 | 0.52 | 2.09 | 1.36%
CNCC(O)c1ccc(O)c(O)c1 (racemic) [DL-Adrenaline] | 1.39 | -1.53 | 1.56 | -2.05 | -1.47%
CC(=O)[C@H]1CC[C@H]2[C@@H]3CC=C4C[C@@H](OC(=O)CCC(=O)O)CC[C@]4(C)[C@H]3CC[C@]12C [pregnenolone-succinate] | 5.34 | 3.1 | 3.45 | 5.79 | 5.05%
CC(C)(C)NC(=O)[C@@H]1CN(Cc2cccnc2)CCN1C[C@@H](O)C[C@@H](Cc1ccccc1)C(=O)N[C@H]1c2ccccc2C[C@H]1O [indinavir] | -3.73 | -5.87 | -9.09 | -8.27 | -10.5%
c1ccc2sc(N3CCN(Cc4ccc5c(c4)OCO5)CC3)nc2c1 [2-[1-(4-piperonyl)piperazinyl]benzothiazole] | -3.54 | -1.04 | -3.92 | -3.68 | -2.73%
CC(=O)OCC(=O)[C@H]1CC[C@H]2[C@@H]3CC[C@H]4C[C@H](O)CC[C@]4(C)[C@H]3C(=O)C[C@]12C [alfadolone-acetate] | 3.28 | 3.18 | 2.11 | 1.64 | -4.57%
O=C1c2ccccc2C(Cc2ccncc2)(Cc2ccncc2)c2ccccc21 | 1.49 | -1.95 | -1.48 | -2.88 | -3.65%
O=P(O)(O)C(O)(Cc1cccnc1)P(=O)(O)O [risedronate] | -0.54 | -1.25 | -0.67 | 3.13 | 1.96%
CCOC(=O)[C@H](Cc1ccc([N+](=O)[O-])cc1)NC(=O)c1ccccc1 | 0.55 | 1.63 | 2.6 | -1.21 | 0.3%
Cn1c(=O)cnn(CCCCN2CCN(c3ncccn3)CC2)c1=O | 0.44 | -0.24 | 1.14 | -0.77 | 1.05%
O=C(O)c1ccc2[nH]cc(CCCCN3CC=C(c4ccccc4)CC3)c2c1 [carmoxirole] | 1.76 | 1.65 | -1.21 | 0.28 | 0.69%
O=C(O)CCNc1cc(N2CCc3ccccc3CC2)nc(-c2ccccn2)n1 | -2.6 | 1.21 | 0.26 | -1.21 | 0.82%
c1ccc2[nH]c(-c3cscn3)nc2c1 [tiabendazole] | 2.1 | 1.24 | -0.24 | 0.7 | -0.19%
C=C1/C(=C\C=C2/CCC[C@]3(C)[C@@H]([C@H](C)/C=C/C=C/C(O)(CC)CC)CC[C@@H]23)C[C@@H](O)C[C@@H]1O [seocalcitol] | -3.06 | -2.2 | -0.09 | 1.95 | 1.01%
O=C1N(c2ccccc2)c2ccccc2C1(Cc1ccncc1)Cc1ccncc1 [linopirdine] | 2.06 | 0.32 | 1.23 | -0.29 | 1.14%
